Reference: the OligoGym collection

biological target: FGF2; assay: pooled miR-30 sensor sort-seq; sequence = guide strand; details: shRNA

Which sensor-assay potency score (higher = more potent) does the source give for TAGAAGCCAGTAATCTTCCATC here?
Its sensor-assay potency score (higher = more potent) is -0.587.

How did the sensor-assay potency score (higher = more potent) turn out when TTAGAAGCCAGTAATCTTCCAT was run?
The sensor-assay potency score (higher = more potent) was 0.816.

How did the sensor-assay potency score (higher = more potent) turn out when TTCTAAAATATACTTCTTCTTT was run?
The sensor-assay potency score (higher = more potent) was -0.418.

With ATAGACACAACTCCTCTCTCTT as the sequence, how does the sensor-assay potency score (higher = more potent) read?
Its sensor-assay potency score (higher = more potent) is -0.298.

Which sensor-assay potency score (higher = more potent) does the source give for AAAAAAGAAACACTCATCCGTA here?
Its sensor-assay potency score (higher = more potent) is 0.00256.

With TTCAGTGCCACATACCAACTGG as the sequence, how does the sensor-assay potency score (higher = more potent) read?
Its sensor-assay potency score (higher = more potent) is -0.475.

TTGCAGTACAGCCGCTTGGGGT was tested. Which sensor-assay potency score (higher = more potent) did it give?
The sensor-assay potency score (higher = more potent) was -1.34.

TATTAGATTCCAATCGTTCAAA was tested. Which sensor-assay potency score (higher = more potent) did it give?
The sensor-assay potency score (higher = more potent) was -0.684.

How did the sensor-assay potency score (higher = more potent) turn out when TTGGAAGAAAAAGTATAGCTTT was run?
The sensor-assay potency score (higher = more potent) was 0.162.

With TATACTTCTTCTTTCATGTGAA as the sequence, how does the sensor-assay potency score (higher = more potent) read?
Its sensor-assay potency score (higher = more potent) is 0.715.

How did the sensor-assay potency score (higher = more potent) turn out when TGGTGTATTTCCTTGACCGGTA was run?
Its sensor-assay potency score (higher = more potent) is -0.344.

How did the sensor-assay potency score (higher = more potent) turn out when TTTGATAGACACAACTCCTCTC was run?
The sensor-assay potency score (higher = more potent) was 0.744.

For AACGGTTAGCACACACTCCTTT, which sensor-assay potency score (higher = more potent) is on record?
The sensor-assay potency score (higher = more potent) was 0.1.

With TAGTTATTAGATTCCAATCGTT as the sequence, how does the sensor-assay potency score (higher = more potent) read?
The sensor-assay potency score (higher = more potent) was -0.676.

Which sensor-assay potency score (higher = more potent) does the source give for TAGACACAACTCCTCTCTCTTC here?
Its sensor-assay potency score (higher = more potent) is -0.65.

For TTTGCAGTACAGCCGCTTGGGG, which sensor-assay potency score (higher = more potent) is on record?
Its sensor-assay potency score (higher = more potent) is -0.977.

Which sensor-assay potency score (higher = more potent) does the source give for TAGCTTTCTGCCCAGGTCCTGT here?
Its sensor-assay potency score (higher = more potent) is -0.929.

How did the sensor-assay potency score (higher = more potent) turn out when TGAGGGTCGCTCTTCTCCCGGA was run?
The sensor-assay potency score (higher = more potent) was -0.455.

With TTGATAGACACAACTCCTCTCT as the sequence, how does the sensor-assay potency score (higher = more potent) read?
Its sensor-assay potency score (higher = more potent) is 0.382.

How did the sensor-assay potency score (higher = more potent) turn out when TTTGGATCCAAGTTTATACTGC was run?
Its sensor-assay potency score (higher = more potent) is -0.268.

For TAACGGTTAGCACACACTCCTT, which sensor-assay potency score (higher = more potent) is on record?
Its sensor-assay potency score (higher = more potent) is -1.27.

TAGCTTGATGTGAGGGTCGCTC was tested. Which sensor-assay potency score (higher = more potent) did it give?
Its sensor-assay potency score (higher = more potent) is -0.132.

Which sensor-assay potency score (higher = more potent) does the source give for TCCATCTTCCTTCATAGCCAGG here?
The sensor-assay potency score (higher = more potent) was -1.98.

How did the sensor-assay potency score (higher = more potent) turn out when TAACACATTTAGAAGCCAGTAA was run?
Its sensor-assay potency score (higher = more potent) is -0.0447.

biological target: FGFR1; assay: as above; details: shRNA

ATCATGTACAGCTCGTTGGTGC was tested. Which sensor-assay potency score (higher = more potent) did it give?
Its sensor-assay potency score (higher = more potent) is -0.372.

Which sensor-assay potency score (higher = more potent) does the source give for TTTGTGTTTTCTTCATAGCTAT here?
Its sensor-assay potency score (higher = more potent) is -0.428.

How did the sensor-assay potency score (higher = more potent) turn out when TGTAGCAGTATTCCAGCCCTGG was run?
The sensor-assay potency score (higher = more potent) was -0.142.

TTGTCGGTGGTATTAACTCCAG was tested. Which sensor-assay potency score (higher = more potent) did it give?
The sensor-assay potency score (higher = more potent) was -1.38.

How did the sensor-assay potency score (higher = more potent) turn out when TTTATAGTAGTCGATGTGGTGA was run?
Its sensor-assay potency score (higher = more potent) is -0.221.

Which sensor-assay potency score (higher = more potent) does the source give for TTGTCTTTTTATAGTAGTCGAT here?
Its sensor-assay potency score (higher = more potent) is -0.804.

Which sensor-assay potency score (higher = more potent) does the source give for TTCTTTTCCATCTTTTCTGGGG here?
Its sensor-assay potency score (higher = more potent) is -0.274.

Which sensor-assay potency score (higher = more potent) does the source give for TTACTGGGCTTGTCCATGCGGT here?
Its sensor-assay potency score (higher = more potent) is -0.849.

How did the sensor-assay potency score (higher = more potent) turn out when TAGCGGTGCAGAGTGTGGCTGT was run?
The sensor-assay potency score (higher = more potent) was -0.244.

With TTACACATGAACTCCACGTTGC as the sequence, how does the sensor-assay potency score (higher = more potent) read?
Its sensor-assay potency score (higher = more potent) is 0.903.

Which sensor-assay potency score (higher = more potent) does the source give for TTGTAGACGATGACCGACCCCA here?
Its sensor-assay potency score (higher = more potent) is -0.237.

For TTGAACTTCACTGTCTTGGCAG, which sensor-assay potency score (higher = more potent) is on record?
Its sensor-assay potency score (higher = more potent) is 0.751.

For TCTCGGTGTATGCACTTCTTGG, which sensor-assay potency score (higher = more potent) is on record?
The sensor-assay potency score (higher = more potent) was -1.66.

TGAACTTCACTGTCTTGGCAGC was tested. Which sensor-assay potency score (higher = more potent) did it give?
The sensor-assay potency score (higher = more potent) was -0.906.

How did the sensor-assay potency score (higher = more potent) turn out when TGTCTTTTTATAGTAGTCGATG was run?
The sensor-assay potency score (higher = more potent) was -1.03.
